The nature of experiment [1]: viability loss in pontine glioma line – cell-based, SU-DIPG-XVII, MIPE5.0, CellTiter-Glo, qHTS, dose response (AID 1347060; cut-off not given, nearly all actives have AC50 up to about 26 µM;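 on AC50: cells exposed to compound for 48 hours before viability readout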). The conditions noted are these: CellTiter-Glo ATP luminescence.
Experiment [2] is described as follows: viability loss in pontine glioma line – cell-based, SU-DIPG-XIII, MIPE4.0, CellTiter-Glo, qHTS, dose response (AID 1347061; cut-off not given, nearly all actives have AC50 up to about 37 µM;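 further: cells exposed to compound for 48 hours before readout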). The conditions noted are these: CellTiter-Glo ATP luminescence. (In general: Cellular ATP, detected with luciferase, serves as a proxy for viable cell number.)
The nature of experiment [3]: viability loss in pontine glioma line – cell-based, JHH-DIPG-1, MIPE4.0, CellTiter-Glo, qHTS, dose response (AID 1347062; cut-off not given, nearly all actives have AC50 up to about 27 µM;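 on AC50: cells exposed to compound for two days before readout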). The settings on record: JHH-DIPG-1 viability, CellTiter-Glo ATP luminescence.
Experiment [4] can be described thus: viability loss in pontine glioma line – cell-based, SU-DIPG-IV, MIPE4.0, CellTiter-Glo, qHTS, dose response (AID 1347063; cut-off not given, nearly all actives have AC50 up to about 30 µM;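 further: compound exposure lasted 48 hours before the viability readout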). The conditions noted are these: CellTiter-Glo ATP luminescence.
Experiment [5] can be described thus: viability loss in pontine glioma line – cell-based, SU-DIPG-XIII, MIPE5.0, CellTiter-Glo, qHTS, dose response (AID 1347064; cut-off not given, nearly all actives have AC50 up to about 23 µM;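 on AC50: cells exposed to compound for 48 hours before the viability read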). The conditions noted are these: CellTiter-Glo ATP luminescence.
Experiment [6] in a line: viability loss in pontine glioma line – cell-based, SU-DIPG-XXV, MIPE5.0, CellTiter-Glo, qHTS, dose response (AID 1347065; cut-off not given, nearly all actives have AC50 up to about 26 µM;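 further: cells exposed to compound for 48 hours before ATP readout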). The settings on record: CellTiter-Glo ATP luminescence.
The nature of experiment [7]: growth inhibition of DIPG cells – cell-based, MIPE4.0 library, CellTiter-Glo luminescence, qHTS (AID 1347066; cut-off not given, nearly all actives have AC50 up to about 30 µM;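 further: cells exposed to compound for 48 hours before readout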). The conditions noted are these: SU-DIPG-VI viability, CellTiter-Glo ATP luminescence.
The nature of experiment [8]: JHH-DIPG-1 glioma cell viability, MIPE5.0 library, CellTiter-Glo luminescence, qHTS (AID 1347067; cut-off not given, nearly all actives have AC50 up to about 26 µM;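 further: cells exposed to compound for 48 hours before readout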). The settings on record: JHH-DIPG-1 glioma viability, CellTiter-Glo ATP luminescence.
Experiment [9] is described as follows: growth inhibition of DIPG cells – cell-based, MIPE5.0 library, qHTS (AID 1347068; cut-off not given, nearly all actives have IC50 up to about 30 µM;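 on IC50: cells exposed to compound for 48 hours before viability readout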). The settings on record: SU-DIPG-XXV viability.
The nature of experiment [10]: compounds altering HSF1 focus formation in cells – imaging, Selleck Cancer Library (AID 1347162; in the data active means plate-normalised HSF1 focus index below about 0.46). The conditions noted are these: human cells, HSF1 nuclear foci imaging, at 10 µM; SSMD: measured here: HSF1 foci SSMD mean; cell count: measured here: cell number; plate-normalised HSF1 focus index: stronger effect = lower value.
The nature of experiment [11]: drug combination growth inhibition, ovarian cancer – cell-based, oncology-focused library, rucaparib conditional, profiling panel (AID 1508598). The settings on record: patient-derived ovarian cancer cells, CellTiter-Glo viability, 144 h, stronger effect = lower value.
Experiment [12] can be described thus: viability loss with induced miR-34 in A549 – imaging, A549 dox-inducible miR-34, nuclei and caspase counts, primary screen (AID 1347080;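 active means compounds whose cell count with miR-34 switched on is under 0.7 times the count with it off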). The settings on record: A549 miR-34 inducible, Hoechst nuclei count, 48 h.
Experiment [13] can be described thus: MELAS cybrid and Rieske KO viability enhancers – cell-based, MELAS cybrids, Rieske KO mouse fibroblasts, CellTiter-Glo, primary screen (AID 1508586;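 active means mean z-score across replicates of 1.96 or higher in either the MELAS or the Rieske mutant cell line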;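 further: z relative to plate mean and SD of compound and empty wells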). The settings on record: low glucose.
Setting [14] is: stronger effect = lower value, cell number ratio, induced over uninduced.
The mark [15] stands for this setting: measured here: relative caspase fold change +Dox/-Dox.
The mark [16] stands for this setting: measured here: total cells with miR-34 induction, stronger effect = lower value.
The mark [17] stands for this setting: measured here: total cells without miR-34 induction.
Where [18] appears, read: MELAS cybrid survival, CellTiter-Glo 48 h, stronger effect = higher value.
The mark [19] stands for this setting: Rieske KO mouse fibroblast survival, CellTiter-Glo 72 h.

Inconclusive results are not listed. Active and inactive are the calls of the source.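 How the source made its calls, unless noted: active means normalized viability below 100% at a tested concentration; inactive means the rest.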

Regarding `c1cc(CN2CCCNCCNCCCNCC2)ccc1CN1CCCNCCNCCCNCC1`, the call in experiment [1], in [2], in experiment [3], in experiment [4], in [5] and in experiment [6] was inactive. In addition, the outcome in experiment [7], in experiment [8] and in [9] was inactive.
Usually AC50 stands for the concentration at which the activity in the assay is half-maximal. In general, IC50 refers to the midpoint of a concentration-inhibition curve. A word on the viability: it is a read-out of living cells in per cent, often relative to untreated cells. With `NC(=O)Nc1cc(-c2cccc(F)c2)sc1C(=O)N[C@H]1CCCNC1`, the concentration at half-maximal activity (AC50) in experiment [1] is 1.48 µM (active); in [2], 20.9 µM (active); in [3] it was 0.526 µM (active); in [4], 5.9 µM (active); in experiment [5], 2.09 µM (active); in [6] it was 1.18 µM (active). Also, the results for the AC50 in experiment [7] and in experiment [8] were 18.7 µM (active) and 3.32 µM (active), respectively. Also, the IC50 in [9] was 2.95 µM (active). Besides, the SSMD in experiment [10] is -1.43. For the same molecule, in experiment [10], the cell count turned out to be 7360. In experiment [10], the plate-normalised HSF1 focus index is 0.95 (inactive). The viability in [11] (at 0.000305 µM, OCI-C5x cells, with rucaparib 10 µM, 100% = cells with rucaparib alone) is 130% (inactive); in experiment [11] (at 0.000305 µM, OCI-C5x cells, without rucaparib), 94.3% (active); in [11] (at 0.000305 µM, OCI-P5x cells, with rucaparib 20 µM, 100% = cells with rucaparib alone), 76% (active); in [11] (at 0.000305 µM, OCI-P5x cells, without rucaparib), 79.5% (active); in [11] (at 0.00122 µM, OCI-C5x cells, with rucaparib 10 µM, 100% = cells with rucaparib alone) it was 134% (inactive); in experiment [11] (at 0.00122 µM, OCI-C5x cells, without rucaparib) it was 97.4% (active). In addition, the viability in experiment [11] (at 0.00122 µM, OCI-P5x cells, with rucaparib 20 µM, 100% = cells with rucaparib alone) was 73.7% (active); in [11] (at 0.00122 µM, OCI-P5x cells, without rucaparib) it was 86.4% (active); in experiment [11] (at 0.00488 µM, OCI-C5x cells, with rucaparib 10 µM, 100% = cells with rucaparib alone) it was 117% (inactive); in experiment [11] (at 0.00488 µM, OCI-C5x cells, without rucaparib) it was 97.4% (active); in experiment [11] (at 0.00488 µM, OCI-P5x cells, with rucaparib 20 µM, 100% = cells with rucaparib alone), 56.6% (active); in experiment [11] (at 0.00488 µM, OCI-P5x cells, without rucaparib), 87.5% (active). Also, the viability in experiment [11] (at 0.0195 µM, OCI-C5x cells, with rucaparib 10 µM, 100% = cells with rucaparib alone) is 108% (inactive); in experiment [11] (at 0.0195 µM, OCI-C5x cells, without rucaparib) it was 81.6% (active); in experiment [11] (at 0.0195 µM, OCI-P5x cells, with rucaparib 20 µM, 100% = cells with rucaparib alone), 55.1% (active); in experiment [11] (at 0.0195 µM, OCI-P5x cells, without rucaparib), 90.2% (active); in experiment [11] (at 0.0781 µM, OCI-C5x cells, with rucaparib 10 µM, 100% = cells with rucaparib alone), 81.1% (active); in experiment [11] (at 0.0781 µM, OCI-C5x cells, without rucaparib), 53.1% (active). Moreover, the viability in experiment [11] (at 0.0781 µM, OCI-P5x cells, with rucaparib 20 µM, 100% = cells with rucaparib alone) is 44.5% (active); in experiment [11] (at 0.0781 µM, OCI-P5x cells, without rucaparib) it was 73.5% (active); in experiment [11] (at 0.313 µM, OCI-C5x cells, with rucaparib 10 µM, 100% = cells with rucaparib alone), 48% (active); in experiment [11] (at 0.313 µM, OCI-C5x cells, without rucaparib), 30.6% (active); in experiment [11] (at 0.313 µM, OCI-P5x cells, with rucaparib 20 µM, 100% = cells with rucaparib alone), 26% (active); in experiment [11] (at 0.313 µM, OCI-P5x cells, without rucaparib) it was 21.6% (active). Moreover, the viability in experiment [11] (at 1.25 µM, OCI-C5x cells, with rucaparib 10 µM, 100% = cells with rucaparib alone) is 33.5% (active); in experiment [11] (at 1.25 µM, OCI-C5x cells, without rucaparib) it was 20% (active); in experiment [11] (at 1.25 µM, OCI-P5x cells, with rucaparib 20 µM, 100% = cells with rucaparib alone), 13.7% (active); in experiment [11] (at 1.25 µM, OCI-P5x cells, without rucaparib), 9.05% (active); in experiment [11] (at 5 µM, OCI-C5x cells, with rucaparib 10 µM, 100% = cells with rucaparib alone), 13% (active); in [11] (at 5 µM, OCI-C5x cells, without rucaparib) it was 8.94% (active). In addition, the viability in [11] (at 5 µM, OCI-P5x cells, with rucaparib 20 µM, 100% = cells with rucaparib alone) was 6.86% (active); in experiment [11] (at 5 µM, OCI-P5x cells, without rucaparib), 3.71% (active).
As to `COc1cc2c(Oc3ccc(NC(=O)C4(C(=O)Nc5ccc(F)cc5)CC4)cc3F)ccnc2cc1OCCCN1CCOCC1`, the concentration at half-maximal activity (AC50) was 2.63 µM (active) in experiment [1]; 8.33 µM (active) in experiment [2]; 18.7 µM (active) in experiment [3]; 6.62 µM (active) in experiment [4]; 3.72 µM (active) in experiment [5]; 1.32 µM (active) in [6]. Also, the AC50 in experiment [7] was 11.8 µM (active); in experiment [8], 5.9 µM (active). For the same molecule, in experiment [9], the IC50 was 3.72 µM (active). For the same molecule, the fold change was 1.06 (inactive) in experiment [12] (setting [14]) and 0.77 in [12] (setting [15]). Moreover, the cell count was found to be 1060 in experiment [12] (setting [16]) and 992 in [12] (setting [17]). Further, the z-score in experiment [13] (setting [18]) is 2.58 (active); in [13] (setting [19]) it was 0.0525.
For the molecule `CCN(CC)Cc1ccc2cc(COC(=O)Nc3ccc(C(=O)NO)cc3)ccc2c1`, the AC50 in experiment [1] is 5.25 µM (active); in experiment [2], 11.8 µM (active); in experiment [3], 2.64 µM (active); in experiment [4], 5.26 µM (active); in experiment [5], 2.63 µM (active); in experiment [6], 1.66 µM (active). The values for the AC50 in experiment [7] and in experiment [8] were 1.66 µM (active) and 1.48 µM (active), respectively. Moreover, the IC50 in experiment [9] is 18.6 µM (active). Besides, the figures for the fold change in experiment [12] (setting [14]) and in [12] (setting [15]) were 1.01 (inactive) and 0.529, respectively. The results for the cell count in experiment [12] (setting [16]) and in experiment [12] (setting [17]) were 1260 and 1250, respectively. For the same molecule, the z-score in experiment [13] (setting [18]) is 1.32 (inactive); in experiment [13] (setting [19]) it was -3.38.

(Values after PubChem BioAssay.)
